Rows were chosen to be rich in hits. Some 3.1% of all compounds tested hit in one or more screens of this group.
BoNT F protease: BoNT/F light chain protease inhibitors, primary screen, biochemical, flow cytometry, MLPCN library; Botulinum neurotoxin type F light chain protease (Clostridium botulinum); Multiplex microsphere protease cleavage assay; inhibition, % at 10 µM; hit rate 0.22% among 360,000; AID 588497, 2011; in the data active = inhibition above about 35%, passing the limit was not always enough; inconclusive = no clear call, values can overlap the other calls; note: plate controls were buffer without enzyme for full effect and enzyme alone for no effect
BoNT A protease: BoNT/A light chain protease inhibitors, primary screen, biochemical, flow cytometry, MLPCN library; multiplex microsphere protease substrate cleavage; hit rate 0.17% among 360,000; Botulinum neurotoxin type A light chain protease (Clostridium botulinum A str. ATCC 3502); inhibition, % at 10 µM; note: plate controls were buffer without enzyme for full effect and enzyme alone for no effect
Autofluor counter: compound fluorescence in toxin protease inhibitor counterscreen | AID 624483 | fluorescence intensity (no concentration beside the values) | compound autofluorescence counterscreen, microsphere flow cytometry; active compounds read high | hit rate 3.1% among 360,000; in the data active = fluorescence intensity above about 16000; inconclusive = no clear call, values can overlap the other calls
Anthrax LF inh2: Bacillus anthracis LF protease inhibitors, primary screen, biochemical, multiplex microsphere, MLPCN library | Lethal factor (Bacillus anthracis), P15917 | multiplex microsphere protease cleavage assay | inhibition, % at 10 µM | hit rate 0.12% among 360,000; note: plate controls were buffer without enzyme for full effect and enzyme alone for no effect
Target sequence (P15917 whole entry, looked up): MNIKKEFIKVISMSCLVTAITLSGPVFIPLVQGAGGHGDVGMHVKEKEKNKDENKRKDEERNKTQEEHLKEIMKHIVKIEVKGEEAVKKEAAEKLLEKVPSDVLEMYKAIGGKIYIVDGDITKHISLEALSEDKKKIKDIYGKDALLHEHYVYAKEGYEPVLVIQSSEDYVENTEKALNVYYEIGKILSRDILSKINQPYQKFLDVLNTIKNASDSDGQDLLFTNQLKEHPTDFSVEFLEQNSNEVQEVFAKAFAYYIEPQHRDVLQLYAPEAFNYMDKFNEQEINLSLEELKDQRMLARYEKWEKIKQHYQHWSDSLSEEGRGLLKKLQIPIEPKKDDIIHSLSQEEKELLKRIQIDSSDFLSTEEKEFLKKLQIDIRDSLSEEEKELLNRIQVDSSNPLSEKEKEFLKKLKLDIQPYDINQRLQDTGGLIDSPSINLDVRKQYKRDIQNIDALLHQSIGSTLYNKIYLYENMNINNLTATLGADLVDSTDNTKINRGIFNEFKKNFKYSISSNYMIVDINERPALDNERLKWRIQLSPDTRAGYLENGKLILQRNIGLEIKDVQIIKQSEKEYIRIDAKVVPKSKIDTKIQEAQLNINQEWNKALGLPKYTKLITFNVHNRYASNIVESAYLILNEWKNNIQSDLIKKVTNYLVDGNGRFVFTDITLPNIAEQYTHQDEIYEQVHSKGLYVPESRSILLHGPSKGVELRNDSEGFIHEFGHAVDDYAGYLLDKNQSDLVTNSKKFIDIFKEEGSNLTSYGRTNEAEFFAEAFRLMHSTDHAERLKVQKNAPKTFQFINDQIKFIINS
SSB-PriA inh: inhibitors of Klebsiella pneumoniae PriA binding to SSB C-terminal tail, primary screen, biochemical, AlphaScreen; PriA–SSB C-terminal tail interaction (Klebsiella pneumoniae); inhibition, % at 33 µM; hit rate 0.6% among 430,000; AID 1272365, 2023; AlphaScreen SSBct-PriA binding, biotinylated peptide; in the data active = inhibition mostly above about 37%, no sharp cut-off; inactive = mostly below about 20%;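 note: plate controls were negative control peptide for no effect and reference peptide for full effect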
* marks the source's active call; other numbers are inactive results; ? = inconclusive; nt = no result shown; ! = not confirmed by another sample. Cut-off read from the data, not from the text of the source, unless noted: active = inhibition above about 30%; inconclusive = no clear call, values can overlap the other calls; inactive = below that.

SMILES	BoNT F protease	BoNT A protease	Autofluor counter	Anthrax LF inh2	SSB-PriA inh
Cc1ccc(C)c2sc(N(CCCn3ccnc3)C(=O)c3ccco3)nc12	nt	nt	nt	nt	-20
Cc1ccc(NC(=O)N(C2=NCC(C)S2)c2ccccc2)cc1 (stereo not given)	-7	?	19772*	-9	-14
COc1ccc(C)cc1NC(=O)NCCC1=CCCCC1	-5	-4	21584*	-2	3
Cc1ccc(O)c(CNc2nc3ccccc3n2C(C)C)c1	38*	-2	3526	-2	-10
O=C(CSc1nnc(NC(=O)c2ccc(Cl)cc2Cl)s1)Nc1ccccc1C(F)(F)F	nt	nt	nt	nt	-2
O=C(NCCc1c[nH]c2ccccc12)c1cc(N2C(=O)CCS2(=O)=O)ccc1Cl	nt	nt	nt	nt	-2
CC1(C)NC(=O)N(CCOc2cccc(Cl)c2Cl)C1=O	4	1	10610	2	-17
CN(C)CC#CCNC(=O)Cn1ccc2ccccc21	nt	nt	nt	nt	-22
Oc1ccc(COC2CCCCC2)c2cccnc12	nt	nt	nt	nt	108*
Cc1[nH]n(-c2ccc([N+](=O)[O-])cc2)c(=O)c1C=NCCN1CCN(C(=O)c2ccc(Br)cc2)CC1	16	2	?	-1	1
O=C(NCCn1ccc(-c2ccncc2)n1)C1c2ccccc2Oc2ccccc21	nt	nt	nt	nt	-6
Cc1cc(C)cc(N(C(C)C(=O)NCCC2=CCCCC2)S(C)(=O)=O)c1 (stereo not given)	-5	-2	23149*	0	-9
Cc1ccc(/C=C\S(=O)(=O)NCCn2ncccc2=O)cc1	nt	nt	nt	nt	-9
O=c1cc(O)nc(-c2ccccn2)[nH]1	nt	nt	nt	nt	45
COC(=O)c1scc(C)c1NN=C(C)c1cc(F)c(Cl)cc1F	nt	nt	nt	nt	-6
COc1cc(Cl)c(C)cc1NC(=O)CCCN1C(=O)CCC1=O	-2	1	19155*	-3	1
O=C(Nc1nc(CCC(=O)N2CCN(c3cccc(C(F)(F)F)c3)CC2)cs1)c1ccco1	nt	nt	nt	nt	-22
OCCN1CCN(C(=S)c2ccc(Cl)cc2)CC1	-2	0	2092	-1	-2
O=C(Nc1nc(-c2ccccn2)cs1)c1ccc2c(c1)CCCC2	nt	nt	nt	nt	54
Cc1cccc2cc(C(c3nnnn3Cc3ccccc3)N3CCN(C)CC3)c(=O)[nH]c12 (stereo not given)	1	1	19831*	0	-8
COc1ccc(C=NNC(=O)c2ccccc2Br)cc1COc1ccc(F)cc1	nt	nt	nt	nt	-6
O=C(CCCn1cccc1)NCc1ccco1	nt	nt	nt	nt	3
CC(=NNC(=S)N1CC2CCC(CC2)C1)c1cnccn1	59*	40*	3454	54*	-11
CCc1ccc(-c2cc(C(=O)N3N=C(C(F)F)CC3(O)C(F)F)c3ccccc3n2)cc1 (stereo not given)	-11	-2	12278	-5	0
CCCS(=O)(=O)N1CCCc2ccc(NS(=O)(=O)c3ccc(OC)c(F)c3)cc21	nt	nt	nt	nt	4
SMILES	BoNT F protease	BoNT A protease	Autofluor counter	Anthrax LF inh2	SSB-PriA inh
CCn1cc(C=C2C(=O)c3ccccc3C2=O)c2ccccc21	19	70*	3399	34*	0
CC1(C)Cc2ccccc2C(CCl)=N1	nt	nt	nt	nt	45*
Cc1ccc(-c2nn3c(C)nnc3c3ccccc23)cc1S(=O)(=O)NCCN1CCOCC1	-6	-6	22118*	-2	-2
Cc1ccc2nc(CSc3nc(C)cc(C)c3C#N)[nH]c2c1	7	8	21126*	1	-17
CCCN(CCC)CCNC(=O)C(NS(=O)(=O)c1ccc2c(c1)CCC(=O)N2)c1ccccc1 (stereo not given)	-4	-2	23934*	-3	-7
CC(Sc1ccccn1)C(=O)Nc1ccccc1 (stereo not given)	0	0	20487*	-4	-14
CCCNC(=O)N[C@@H](Cc1ccccc1)C(=O)OC	0	?	22925*	-4	5
CSc1cccc(-n2nnc(-c3nsc(NC(=O)c4ccc(C(C)(C)C)cc4)n3)c2C)c1	nt	nt	nt	nt	-4
O=C(CSc1nccn1-c1ccc(F)cc1)Nc1ccc(Br)cc1	nt	nt	nt	nt	60*
CN(C)c1ccc(C2C(=O)C(c3ccc(N(C)C)cc3O)C2=O)c(O)c1 (stereo not given)	nt	nt	nt	nt	-6
CS(=O)(=O)N1CCC(C(=O)Nc2cccc(F)c2)CC1	39*	4	3978	-14	1
Cc1nn(CCC(=O)NNC(=S)Nc2cccc(Cl)c2)c(C)c1[N+](=O)[O-]	-5	-2	20563*	3	-16
O=C(CSc1ncnc2scc(-c3ccc(Cl)cc3)c12)N1CCCCCC1	nt	nt	nt	nt	0
CNC(=O)CSc1nc2nn(-c3ccccc3)c(=O)c-2c2n1CCCCC2	-2	-3	21375*	-1	-11
CN(C)c1nc2c(c(N)nn2-c2ccc(Cl)cc2)c(=O)o1	4	?	19528*	1	-4
Cc1cc(C)cc(C(=O)N2CCCCCC2)c1	2	-1	23038*	-1	4
O=C1CCC(NC(=O)OCc2ccccc2)(C(=O)OCc2ccccc2)O1 (stereo not given)	nt	nt	nt	nt	8
O=C(c1cccs1)N1CCc2ccc(NS(=O)(=O)c3ccc4ccccc4c3)cc2C1	nt	nt	nt	nt	-10
CC(C)/C=C1\CCc2c([nH]c3ccccc23)C1=O	6	0	3562	7	4
COc1ccc(OCCC(=O)Nc2ccc(S(N)(=O)=O)cc2)cc1	-22	-6	3202	-10	-6
CCOC(=O)C(C)Oc1cccc2c(=O)n(CC(=O)Nc3ccc(F)cc3F)ccc12 (stereo not given)	nt	nt	nt	nt	6
COc1cccc2sc(N(CCCn3ccnc3)C(=O)c3ccco3)nc12	nt	nt	nt	nt	57*
CCN(CC)c1ccc(C=NNC(=O)CN2CCCc3ccccc32)cc1	nt	nt	nt	nt	50*
O=C(CSc1nccn1-c1ccccc1)N1CCc2ccccc21	-12	-1	4967	-1	7
O=C(Nc1nccs1)C1CN(C(=O)c2ccc3c(c2)OCO3)C1	nt	nt	nt	nt	-12
SMILES	BoNT F protease	BoNT A protease	Autofluor counter	Anthrax LF inh2	SSB-PriA inh
COc1ccc(N=Nc2cc(OC)c(N)cc2OC)cc1	-9	-1	3937	-8	62*
CSc1ccc(-c2nc(CSCC(=O)N3CCOCC3)c(C)o2)cc1	-3	?	22931*	-1	5
Oc1c(Cl)cc(Cl)c2cccnc12	-6	0	2092	2	83*!
Cc1c(Br)ccc(NC(=O)CCN2C(=O)C3C4CCC(C4)C3C2=O)c1C (stereo not given)	-1	?	23010*	-5	-5
CCOC(=O)CCc1c(C)c2ccc(OC(C)C(=O)OCC)c(C)c2oc1=O (stereo not given)	2	2	20895*	0	-17
CCOC(=O)CN(Cc1ccccc1)S(=O)(=O)c1ccc(NC(C)=O)cc1	-4	-4	21423*	0	-21
O=C(O)c1cncc2c1NCCC2	nt	nt	nt	nt	-5
O=C1CC2(CCN(C(=O)c3ccc(Br)o3)CC2)Oc2ccccc21	nt	nt	nt	nt	-6
